“And” between values parts separate entries of the source, which are not always exact repeats. Equal entries are not always repeated. Results filed as inconclusive are left out. The source made the active and inactive calls. Unless noted, calls come from the whole dose curve; as a rule, active = well fitted curve in the direction sought with a large enough effect in the repeat runs; inconclusive = weak or mixed curves; inactive = no such curve, though single readings can be large; an effect the other way counts as inactive or inconclusive.
How the values were obtained:
[1] = target: Thyrotropin-releasing hormone receptor (Homo sapiens) (UniProt P34981); test: qHTS assay to identify small molecule agonists of the thyrotropin-releasing hormone receptor (TRHR) signaling pathway (AID 1346891; calls by dose curve; note: series mostly up to about 58 µM)
Thyrotropin-releasing hormone receptor (Homo sapiens), sequence (P34981 whole entry, looked up): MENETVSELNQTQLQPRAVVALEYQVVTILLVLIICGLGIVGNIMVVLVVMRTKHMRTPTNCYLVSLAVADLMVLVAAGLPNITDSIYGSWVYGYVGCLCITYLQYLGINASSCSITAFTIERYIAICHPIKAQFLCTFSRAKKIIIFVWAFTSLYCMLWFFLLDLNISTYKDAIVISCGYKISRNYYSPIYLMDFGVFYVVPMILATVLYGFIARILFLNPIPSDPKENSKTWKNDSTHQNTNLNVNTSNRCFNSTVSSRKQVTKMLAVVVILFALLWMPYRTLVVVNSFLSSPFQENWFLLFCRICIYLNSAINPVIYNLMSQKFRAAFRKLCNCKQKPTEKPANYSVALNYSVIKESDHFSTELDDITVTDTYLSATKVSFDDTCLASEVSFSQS
Procedure, shortened: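 Readout was intracellular calcium fluorescence in TRHR-Hek293 cells. Cells were incubated 18 h, dye-loaded 2 h at 37 °C, and treated with compound in agonist mode.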

[2] = Human pregnane X receptor (PXR) small molecule agonists, qHTS cell viability counter screen (AID 1346977); note: nearly all actives have a fitted effect of over 50% in size; note: potency is the fitted concentration of half-maximal effect
Procedure, shortened: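 In each well, the PXR reporter HepG2 line was checked for viability: CellTiter-Fluor reagent added 23hr post-dosing, fluorescence read after 1hr incubation at 37C.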

[3] = Caspase-3/7 induction in HepG2 cells by small molecules, qHTS assay (AID 1346978); note: nearly all actives have a fitted effect of over 15% in size
Procedure, shortened: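 Wild-type HepG2 cells (2,000/well) were settled 5 h at 37 C, 5% CO2, then exposed to compounds in DMSO for 17 h. Caspase-3/7 activity was read by luminescence 30 min after adding Caspase-Glo 3/7 reagent at room temperature.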

[4] = Caspase-3/7 induction in CHO-K1 cells by small molecules, qHTS cell viability counter screen (AID 1346979); note: nearly all actives have a fitted effect of over 35% in size; note: potency is the fitted concentration of half-maximal effect
Procedure, shortened: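 Following a 5hr settling period, CHO-K1 cells at 1,500 per well received DMSO-dissolved compounds. Cell viability was quantified 16hr later by CellTiter-Fluor fluorescence, measured after 1hr with reagent at 37C.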

[5] = Caspase-3/7 induction in CHO-K1 cells by small molecules, qHTS assay (AID 1346980); note: nearly all actives have a fitted effect of over 15% in size
Procedure, shortened: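 Wild-type cells were seeded at 1,500 per well and settled 5 hr at 37 C, 5% CO2, then exposed to DMSO-dissolved compounds for 17 hr. Caspase-Glo 3/7 reagent was added, and luminescence was read after 30min at room temperature.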

[6] = Caspase-3/7 induction in HepG2 cells by small molecules, qHTS cell viability counter screen (AID 1346981); note: series mostly up to about 92 µM; nearly all actives have a fitted effect of over 30% in size
Procedure, shortened: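 Counter screen for cytotoxicity: HepG2 exposed 16 hr to compounds, then CellTiter-Fluor viability signal (fluorescence, 1 hr reagent incubation).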

[7] = target: Nuclear receptor subfamily 1 group I member 2 (Rattus norvegicus) (UniProt Q9R1A7); test: Rat pregnane X receptor (rPXR) activation by small molecules, qHTS assay (AID 1346983); conditions: rPXR luciferase reporter cells, One-Glo luminescence, 24 h; active compounds read high; note: nearly all actives have a fitted effect of over 20% in size
Nuclear receptor subfamily 1 group I member 2 (Rattus norvegicus), sequence (Q9R1A7 whole entry, looked up): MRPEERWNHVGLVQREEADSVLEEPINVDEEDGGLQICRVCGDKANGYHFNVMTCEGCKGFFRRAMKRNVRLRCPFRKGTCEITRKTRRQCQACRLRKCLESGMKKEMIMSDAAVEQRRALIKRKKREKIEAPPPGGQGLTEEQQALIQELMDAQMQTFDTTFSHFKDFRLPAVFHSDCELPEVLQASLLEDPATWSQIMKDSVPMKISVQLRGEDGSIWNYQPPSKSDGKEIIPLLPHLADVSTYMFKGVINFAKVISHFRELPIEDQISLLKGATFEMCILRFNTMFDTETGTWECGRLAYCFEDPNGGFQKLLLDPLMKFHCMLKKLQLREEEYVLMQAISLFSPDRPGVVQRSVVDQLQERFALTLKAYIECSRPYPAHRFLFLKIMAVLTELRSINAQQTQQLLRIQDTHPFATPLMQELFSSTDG
Procedure, shortened: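 Cell-based rPXR luciferase reporter assay, 2,000 cells per well, rested 5hr at 37 C before compound addition in DMSO, then 24 hr at 37 C. One-Glo reagent was added and luminescence read after 30 min at room temperature.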

[8] = target: Nuclear receptor subfamily 1 group I member 2 (Homo sapiens) (UniProt O75469); test: CYP3A4 induction through human pregnane X receptor (PXR) by small molecules, qHTS assay (AID 1346984); note: nearly all actives have a fitted effect of over 40% in size; note: potency is the fitted concentration of half-maximal effect
Nuclear receptor subfamily 1 group I member 2 (Homo sapiens), sequence (O75469 whole entry, looked up): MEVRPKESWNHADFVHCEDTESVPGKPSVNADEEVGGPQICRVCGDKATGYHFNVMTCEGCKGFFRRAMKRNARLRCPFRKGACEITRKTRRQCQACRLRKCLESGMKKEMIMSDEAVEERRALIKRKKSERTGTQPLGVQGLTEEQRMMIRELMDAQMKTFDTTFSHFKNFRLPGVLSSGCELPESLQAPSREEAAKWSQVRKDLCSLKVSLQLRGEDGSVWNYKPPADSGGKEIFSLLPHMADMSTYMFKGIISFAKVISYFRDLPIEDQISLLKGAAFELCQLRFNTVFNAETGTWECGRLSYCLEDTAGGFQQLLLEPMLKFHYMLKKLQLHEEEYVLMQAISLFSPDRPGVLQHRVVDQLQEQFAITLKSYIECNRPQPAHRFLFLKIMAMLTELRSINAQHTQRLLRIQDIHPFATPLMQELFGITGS
Procedure, shortened: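 DPX-2 reporter cells; 24h cpd, 37C; Luciferin-IPA 3uM final x3h; One-Glo 30 min RT; lumi read.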

[9] = target: Nuclear receptor subfamily 1 group I member 2 (Homo sapiens) (UniProt O75469); test: Human pregnane X receptor (PXR) activation by small molecules, qHTS assay (AID 1346985); note: nearly all actives have a fitted effect of over 40% in size
Procedure, shortened: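 DPX-2 cells (HepG2 co-transfected with a PXR response element and a CYP3A4-promoter luciferase construct) were seeded at 2,000 per well, rested 5 hr at 37C, then exposed to DMSO-dissolved compounds for 24 hr. Activation was read as luciferase luminescence.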

[10] = target: Nuclear receptor subfamily 1 group I member 2 (Homo sapiens) (UniProt O75469); test: Human pregnane X receptor (PXR) small molecule agonists, qHTS assay (AID 1346982); note: nearly all actives have a fitted effect of over 35% in size; note: potency is the fitted concentration of half-maximal effect
Procedure, shortened: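 Luminescence (ONE-Glo, 30 min RT) after 24 hr compound exposure of PXR-Luc HepG2 cells; cells rested 5 hr post-plating in 5% charcoal-stripped FBS medium.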
% is set by controls: 0 for no effect and ±100 for the full control effect.

CCOC(=O)c1c(C)n(C)c2ccc(O)cc12
inactive: outcome [1] | Potency [2] | Potency [3] | Potency [4] | outcome [5] | Potency [6] | max activation [7] -1.63% | Potency [8] | Potency [9]

CC(C)(C)NCCNC(C)(C)C
inactive: Potency [2] | Potency [3] | Potency [4] | outcome [5] | Potency [6] | Potency [10]

CCN1CCC[C@H]1CNC(=O)c1c(O)c(Cl)cc(Cl)c1OC
inactive: outcome [1] | Potency [2] | Potency [3] | Potency [4] | outcome [5] | Potency [6] | max activation [7] -0.579% | Potency [8]

O=C(O)COc1nn(Cc2ccccc2)c2ccccc12
inactive: outcome [1] | Potency [2] | Potency [3] | outcome [5] | Potency [6] | Potency [10] | max activation [7] -0.954% | Potency [8] | Potency [9]

CCC=O
inactive: Potency [2] | Potency [3] | Potency [4] | outcome [5] | Potency [6] | Potency [10]

OC(CCN1CCCCC1)(c1ccccc1)C1CC2C=CC1C2 (stereo not drawn)
active: Potency [10] 10.6 µM | Potency [8] 28.2 µM
inactive: outcome [1] | Potency [3] | Potency [4] | outcome [5] | Potency [6] | max activation [7] -2.76%

CC(C)(C)c1ccc(O)c(O)c1
inactive: outcome [1] | Potency [2] | Potency [3] | outcome [5]
active: Potency [4] 63.2 µM and 57.7 µM | Potency [10] 63.2 µM and 27.3 µM

C=CCS(=O)(=O)O
inactive: outcome [1] | Potency [3] | Potency [4] | outcome [5] | Potency [6]

NS(=O)(=O)c1cc(C(=O)NN2C[C@H]3[C@H]4CCC(C4)[C@H]3C2)ccc1Cl
inactive: outcome [1] | Potency [2] | Potency [3] | outcome [5] | Potency [6] | Potency [10]

COc1ccc2c(c1)CCCC2=O
inactive: Potency [2] | Potency [3] | Potency [4] | outcome [5] | Potency [6] | Potency [10]

O=C1OC(=O)C2CCCCC12 (stereo not drawn)
inactive: Potency [2] | Potency [3] | Potency [4] | outcome [5] | Potency [6] | Potency [10]

CC(C)(CC(=O)O)C(=O)O
inactive: Potency [2] | Potency [3] | Potency [4] | outcome [5] | Potency [6] | Potency [10]

FC1(F)C(F)(F)C(F)(F)C2(F)C(F)(F)C(F)(F)C(F)(F)C(F)(F)C2(F)C1(F)F (stereo not drawn)
inactive: Potency [2] | Potency [3] | Potency [4] | outcome [5] | Potency [6] | Potency [10] | max activation [7] -2.25% | Potency [8] | Potency [9]

Cc1cccn2c(=O)c(-c3nnn[nH]3)cnc12
inactive: activity change, negative = cytotoxicity [2] -2.85% [at 19 µM] | caspase activation [3] -1.09% [at 19 µM] | Potency [4] | caspase-3/7 activation [5] -1.17% [at 19 µM] | activity change, negative = cytotoxicity [6] -1.23% [at 19 µM] | activation [10] -6.8% [at 19 µM] | max activation [7] -7.7% | Potency [8] | Potency [9]

O=[N+]([O-])c1ccc(F)cc1F
inactive: Potency [2] | Potency [3] | Potency [4] | outcome [5] | Potency [6] | Potency [10]

CCOC(=O)Nc1ccc(NCc2ccc(F)cc2)nc1N
inactive: Potency [2] | Potency [3] | Potency [4] | outcome [5] | Potency [6] | Potency [10] | max activation [7] 1.97% | Potency [8]

Brc1c(NC2=NCCN2)ccc2nccnc12
inactive: Potency [3] | Potency [4] | outcome [5] | Potency [6]

CC1(C)C(O)C(C)(C)C1O (stereo not drawn)
inactive: Potency [2] | Potency [3] | Potency [4] | outcome [5] | Potency [6] | Potency [10]

CC(=O)OCC(=O)[C@@]1(O)CCC2C3CCC4=CC(=O)CC[C@]4(C)C3[C@@H](O)C[C@@]21C (stereo partly drawn)
inactive: Potency [2] | Potency [3] | Potency [4] | outcome [5] | Potency [6] | Potency [10]

CN1CCC(=C2c3ccccc3CC(=O)c3sccc32)CC1
inactive: Potency [3] | Potency [4] | outcome [5] | Potency [6] | Potency [10]

CN(C(=O)c1c(O)c2ccccc2n(C)c1=O)c1ccccc1
inactive: Potency [2] | Potency [3] | Potency [4] | outcome [5] | Potency [6] | max activation [7] -3.59%

CCN(CC)CCOCCOC(=O)C1(c2ccccc2)CCCC1
active: Potency [2] 26.6 µM | Potency [8] 12.6 µM
inactive: Potency [3] | Potency [4] | outcome [5] | Potency [6] | max activation [7] 0.476%

NS(=O)(=O)c1ccc(C(=O)O)cc1
inactive: Potency [2] | Potency [3] | Potency [4] | outcome [5] | Potency [6] | Potency [10]
